# The sample as a whole holds a higher share of hits than the screen did.
# HTT ATP protect – cytoprotection in Huntington HTT-Q103 PC12 cell model; PC12 HTT-Q103 induced, cytoprotection, ATP luminescence, 40 h; Potency, µM (series often up to 56.4 µM), inactives show cytoprotection (ATP increase), usual class: activators; 230,000 compounds, 0.14% hits; also: potency is read from the fitted curve at half-maximal effect; % of control where 0% means no effect; nearly all actives have a fitted effect of over 45% in size
#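 ATP quantification (ATPlite) reports survival of PC12 cells in which tebufenozide, 100 nM final, switches on Htt exon 1 with 103 glutamines linked to GFP; compounds are titrated.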
# HTT aggregate – mutant huntingtin aggregation inhibition; Potency, µM (series often up to 46.1 µM), without a hit: at the top dose activity change, negative = inhibition, usual class: inhibitors; 220,000 compounds, 1.1% hits; PC12 HttQ103-GFP aggregates, Acumen cytometry, 40 h; also: potency is read from the fitted curve at half-maximal effect; % is scaled to controls: 0 for no effect and ±100 for the full control effect; nearly all actives have a fitted effect of over 60% in size
#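 PC12/HTTQ103-GFP, ecdysone-inducible; teb 100 nM; cpd qHTS titration; GFP aggregates read on laser cytometer, Ex 488/Em 500-530 nm.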
# PNC assembly inh – inhibitors of perinucleolar compartment assembly | AID 2417 | PC3M PTB-GFP, PNC prevalence imaging, 16 h; stronger effect = lower value | 140,000 compounds, 3.1% hits | activity change (PNC), negative = inhibition, % at 10 µM;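 active = readout at or below -70, meaning at least 70% loss of cells showing the perinucleolar compartment, a nuclear body marking cancer cells; inconclusive = readout between -30 and a set limit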;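 also: plate controls were DMSO wells for no effect and camptothecin positive control wells for full effect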
#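 PC3M cells stably expressing PTB-GFP, 750–1000 cells/well, treated 16 h at 37 °C with compound (23 nl of library stock), in duplicate. After paraformaldehyde fixation and Hoechst stain, imaged at 20x; PNC prevalence scored by image analysis.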
# Starred values were filed as active, the others as inactive; u = inconclusive; x = no result given; [ ] = dose if it differs, or a comment. Unless noted, calls follow the shape of the dose curve; as a rule, active = well fitted curve in the direction sought with a large enough effect; inconclusive = small, poorly fitted or top-dose-only effect, or another doubt; inactive = no such curve, though single readings can be large; an effect the other way counts as inactive or inconclusive.
SMILES,HTT ATP protect,HTT aggregate,PNC assembly inh
COc1ccc(CN2C(=O)c3cccnc3C2Nc2ccc(OC)c(Cl)c2)cc1 (configuration not stated),-0.7%,1.5%,-4.9
CCN(CC)c1ccc(NC(=O)CN2C(=O)CSc3ncccc32)c(C)c1,1.7%,u,-11.9
CN1c2ccccc2C(C)(C)C12CC(c1ccc(Cl)c(S(=O)(=O)N3CCCC3)c1)=NO2 (configuration not stated),x,-11.0%,-120.9*
COc1ccnc(N2CCN(c3ccccc3)CC2)c1C#N,-5.7%[10 µM],0.1%,u
C/C(=N\NS(=O)(=O)c1ccc(C)c([N+](=O)[O-])c1)c1cc2ccccc2o1,6.9%,-7.4%,-26.7
O=C1/C(=C/c2cccnc2)CCc2c1[nH]c1ccccc21,-17.0%,u,x
Clc1ccc(-n2ncc3c(N4CCCCCC4)ncnc32)cc1,-23.5%[10 µM],-22.6%,-9.1
N#C/C(=C\c1ccccc1)C(=O)Nc1cccnc1,17.6%[10 µM],15.5%[9.22 µM],x
CC(C)(C)N(NC(=O)Nc1ccc(Cl)cc1)C(=O)c1ccccc1,-5.7%,18.4%,16.3
COc1cc2[nH]cc(C(=O)NCCc3ccccc3)c(=O)c2cc1OC,8.3%[10 µM],16.3%,-100.0*
O=C(CSc1nnc(-c2ccncc2)n1Cc1ccco1)N1c2ccccc2Sc2ccc(Cl)cc21,-5.8%[10 µM],-3.8%,-100.0*
CCOC(=O)c1ccc2[nH]cc(C(C)=O)c(=O)c2c1,8.1%[10 µM],-20.6%,-13.4
COc1ccc(CCNCc2csc3nc4ccccc4n23)cc1OC,-17.7%,7.08µM*,21.9
CC(C)(C)n1nnnc1C(c1ccncc1)N1CCN(C2CCCCC2)CC1 (configuration not stated),-15.2%,2.7%,7.9
CCc1ccccc1-n1c(SCC(=O)N2CCCC2)nnc1-c1ccccn1,-7.3%[10 µM],-0.9%,1.3
Cc1nn(Cc2ccc(Br)cc2)c(C)c1NC(=O)c1nn(C)cc1Cl,5.5%,-8.8%,3.2
COc1ccc2cc(C(=O)Nc3c(C)n(C)n(-c4ccccc4)c3=O)sc(=O)c2c1OC,-9.6%[10 µM],1.9%[9.22 µM],x
Cc1ccc(C(=O)Nc2nnc(-c3ccco3)o2)cc1,-2.8%[10 µM],-10.7%,20.0
CC1CC1C(=O)OCC(=O)NC(=O)NCc1ccco1 (configuration not stated),u,-6.2%[9.22 µM],-87.5*
C/C=C/c1ccc(OCCCCOc2ccccc2F)c(OC)c1,12.2%[10 µM],2.7%,-125.2*
Cc1sc(NC(=O)CN2CCOCC2)nc1-c1ccc2c(c1)CCN2S(=O)(=O)c1ccccc1,-16.9%,7.08µM*,u
c1ccc(COCCCc2cnc[nH]2)cc1,-2.0%,x,x
Clc1cccc(Nc2ncnc3c2cnn3-c2ccccc2)c1,7.1%[10 µM],22.4µM*,-10.2
CCCCCC1CCC(C(=O)NNC(=S)NCC)CC1 (configuration not stated),-24.1%,-7.9%,35.3
CCOC(=O)C1CCN(CC(=O)Nc2cc(C)nn2-c2nc3ccccc3s2)CC1,-16.9%,0.2%,5.8
SMILES,HTT ATP protect,HTT aggregate,PNC assembly inh
COc1ccc(OC)c(NC(=O)CCC(=O)Nc2nnc(C(F)(F)F)s2)c1,0.2%,1.7%,-18.0
Clc1cccc(Oc2ncccn2)c1,0.8%[0.074 µM],1.6%,-82.6*
CN(C)c1ccc(/C=N/NC(=O)CCCCCNC(=O)c2ccccc2)cc1,19.0%[10 µM],4.1%[9.22 µM],x
N#Cc1c(NC(=S)NC(=O)c2ccccc2)sc2c1CCC2,-19.3%[10 µM],11.3%,-14.9
O=S(=O)(c1ccc2c(c1)OCCO2)N1CCC(c2nc3ccc(Cl)cc3[nH]2)CC1,-44.0%,-21.3%,-13.9
Cc1cccc(C)c1NC(=O)Cn1nc(-c2ccccc2)nc1-c1ccccc1,-25.8%[10 µM],23.7%,-12.6
COc1ccc(NC(=O)Cc2ccccc2)cn1,-19.1%,-5.7%,x
COc1ccc(C2Nc3ccccc3C(=O)N2c2ccccc2)cc1Cn1cc([N+](=O)[O-])cn1 (configuration not stated),-4.0%[1.9 µM],9.8%,22.1
CN1C(=O)C2(C(C#N)=C(N)N(c3cc(Cl)cc(Cl)c3)C3=C2C(=O)CCC3)c2ccccc21 (configuration not stated),-0.2%,4.3%,19.4
Cc1cccc(C)c1NC(=O)CSc1nnc(-c2ccncc2)n1Cc1ccco1,-13.9%,-7.1%,1.8
CNCC(O)Cn1c(C(F)(F)F)nc2ccccc21 (configuration not stated),-3.4%[10 µM],3.3%,-100.0*
N#CCSc1nnc(COc2cccc3ccccc23)n1-c1cccc(Cl)c1,-6.1%[10 µM],u,-80.1*
O=C(COc1ccccc1)NCC(=O)N/N=C/c1ccco1,-4.3%[10 µM],-1.3%,-121.5*
O=C(COc1ncnc2scc(-c3ccc(F)cc3)c12)NCc1ccco1,11.9%[10 µM],22.9%,-28.6
Cc1ccc(S(=O)(=O)NC(N)=NCCc2ccccc2)cc1C,-26.7%[10 µM],12.1%,-23.3
c1ccc2c(CCNc3ncnc4nc[nH]c34)c[nH]c2c1,5.9%,u,u
C(=C\c1nnc2c3ccccc3ncn12)/c1ccccc1,x,-0.5%,-96.8*
COc1ccccc1/C=C/C(=O)N1CCOCC1,2.8%,1.8%,50.7

# Screens as filed in PubChem.
